According to the antibiotic and cytotoxicity screens of Wong et al. (2023):
The campaign covered roughly 39,000 compounds. About 1,500 (3.8%) were called active. The sample as a whole holds a higher share of actives than the screen did.

Tested on: HSkMC (human skeletal muscle cells)
Test: cytotoxicity call (relative viability < 0.9)
Details: 10 µM

Row | SMILES | cytotoxicity call
1 | C[C@@H]1CN([C@@H](C)CO)C(=O)Cc2cc(NC(=O)Nc3ccc4c(c3)OCO4)ccc2O[C@@H]1CN(C)Cc1ccc(Cl)c(Cl)c1 | inactive
2 | Cc1ccc(S(=O)(=O)Nc2ccc3c(c2)C(=O)N([C@H](C)CO)C[C@@H](C)[C@H](CN(C)Cc2ccc(C(F)(F)F)cc2)OCCCC[C@H](C)O3)cc1 | active
3 | CN1CCN(C(=O)C[C@@H]2CC[C@H]3[C@@H](COC[C@@H](O)CN3C(=O)C3CCCC3)O2)CC1 | inactive
4 | C[C@@H]1CCCCO[C@@H](CN(C)C(=O)Nc2ccc3c(c2)OCO3)[C@H](C)CN([C@H](C)CO)C(=O)c2cc(NC(=O)NC3CCCCC3)ccc2O1 | inactive
5 | C[C@@H]1CN([C@H](C)CO)C(=O)c2cccc(NC(=O)C3CC3)c2O[C@@H]1CN(C)Cc1ccc(-c2ccccc2)cc1 | inactive
6 | C[C@H](CO)N1C[C@H](C)[C@@H](CN(C)Cc2ccc3c(c2)OCO3)Oc2ccc(NC(=O)Nc3ccc(C(F)(F)F)cc3)cc2CC1=O | active
7 | COC(=O)C[C@H]1CC[C@@H]2[C@H](COC[C@H](O)CN2S(=O)(=O)c2ccc(F)cc2)O1 | inactive
8 | NC(=O)CCN1C(=O)c2ccccc2C1=O | inactive
9 | Cc1ccc2nc([C@H](N)C(C)C)[nH]c2c1 | inactive
10 | Cc1ccc(S(=O)(=O)N(C)C[C@@H]2OCCCC[C@@H](C)Oc3ccc(NC(=O)CCC(F)(F)F)cc3C(=O)N([C@@H](C)CO)C[C@H]2C)cc1 | inactive
11 | CC(C)C[C@H](NC(=O)[C@H](CCc1ccccc1)NC(=O)CN1CCOCC1)C(=O)N[C@@H](Cc1ccccc1)C(=O)N[C@@H](CC(C)C)C(=O)[C@@]1(C)CO1 | active
12 | C[C@@H]1CN([C@@H](C)CO)C(=O)c2cc(NS(=O)(=O)c3ccccc3)ccc2O[C@@H]1CN(C)Cc1ccc(Oc2ccccc2)cc1 | inactive
13 | C[C@@H]1CCCCO[C@@H](CN(C)C(=O)Cc2ccccc2)[C@@H](C)CN([C@H](C)CO)C(=O)c2cc(NC(=O)Nc3ccc(C(F)(F)F)cc3)ccc2O1 | inactive
14 | C[C@H]1CN([C@@H](C)CO)C(=O)Cc2cc(NS(=O)(=O)c3ccccc3)ccc2O[C@H]1CN(C)Cc1ccc(-c2ccccc2)cc1 | active
15 | C[C@H]1CCCCO[C@@H](CN(C)C)[C@@H](C)CN([C@@H](C)CO)C(=O)c2cc(NS(=O)(=O)c3cn(C)cn3)ccc2O1 | inactive
16 | CO[C@@H]1CN(C)C(=O)c2ccc(NS(=O)(=O)CC(F)(F)F)cc2OC[C@H](C)N(Cc2cccnc2)C[C@H]1C | inactive
17 | C[C@@H]1CN([C@H](C)CO)C(=O)Cc2cc(NC(=O)Cc3ccccc3)ccc2O[C@H]1CN(C)Cc1ccc(C(F)(F)F)cc1 | inactive
18 | COc1ccc(NC(=O)N(C)C[C@@H]2OCc3cnnn3CCCC(=O)N([C@H](C)CO)C[C@@H]2C)c(OC)c1 | inactive
19 | C[C@H]1CN([C@@H](C)CO)C(=O)c2cc(NS(=O)(=O)c3cn(C)cn3)ccc2O[C@@H]1CN(C)C(=O)Nc1ccccc1 | inactive
20 | COc1ccc(NC(=O)Nc2ccc3c(c2)C(=O)N([C@@H](C)CO)C[C@H](C)[C@@H](CN(C)C(=O)Cc2ccccc2)OCCCC[C@@H](C)O3)cc1 | inactive
21 | C[C@@H]1CCCCO[C@H](CN(C)C(=O)C2CCCCC2)[C@@H](C)CN([C@H](C)CO)C(=O)c2cc(NC(=O)Cc3ccccc3)ccc2O1 | inactive
22 | C[C@@H]1CCCCO[C@H](CN(C)C(=O)Nc2ccc3c(c2)OCO3)[C@@H](C)CN([C@H](C)CO)C(=O)c2cc(NC(=O)CCC(F)(F)F)ccc2O1 | inactive
23 | Cc1ccc(S(=O)(=O)Nc2ccc3c(c2)C(=O)N([C@H](C)CO)C[C@H](C)[C@@H](CN(C)S(=O)(=O)c2ccc(F)cc2)OCCCC[C@H](C)O3)cc1 | active

Row | SMILES | cytotoxicity call
24 | C=CC[C@H](CC(=O)N(CCO)Cc1ccccc1)C(=O)NC[C@@H](OC(=O)[C@@H](CC=C)Cc1ccc(F)cc1)c1ccccc1 | inactive
25 | COc1cc2c(Oc3ccc(NC(=O)C4(C(=O)Nc5ccc(F)cc5)CC4)cc3F)ccnc2cc1OCCCN1CCOCC1 | active
26 | C[C@H](CO)N1C[C@H](C)[C@@H](CN(C)S(=O)(=O)c2cccs2)OCCCC[C@H](C)Oc2ccc(NC(=O)Nc3ccc(C(F)(F)F)cc3)cc2C1=O | inactive
27 | CO[C@@H]1CN(C)C(=O)c2cc(NC(=O)Nc3ccccc3)ccc2OC[C@@H](C)N(C(=O)CN(C)C)C[C@@H]1C | inactive
28 | C[C@@H]1CCCCO[C@H](CN(C)C(=O)Cc2ccccc2)[C@H](C)CN([C@@H](C)CO)C(=O)c2cc(NC(=O)Nc3ccccc3)ccc2O1 | inactive
29 | C=C(C)C1CCC2(C(=O)O)CCC3(C)C(CCC4C5(C)CCC(O)C(C)(C)C5CCC43C)C12 (stereo not drawn) | inactive
30 | Cc1cc(C(=O)Nc2cccc3c2O[C@H](CN(C)S(=O)(=O)c2ccccc2)[C@H](C)CN([C@@H](C)CO)C3=O)n(C)n1 | inactive
31 | C[C@@H]1CN([C@@H](C)CO)C(=O)Cc2cc(NC(=O)Nc3ccc(F)cc3)ccc2O[C@@H]1CN(C)Cc1ccc(Oc2ccccc2)cc1 | inactive
32 | C[C@H]1CN([C@@H](C)CO)C(=O)c2c(c3ccccc3n2C)-c2ccccc2CO[C@@H]1CN(C)Cc1ccccc1 | inactive
33 | C[C@@H]1CN([C@H](C)CO)C(=O)Cc2cc(NC(=O)Nc3cccc4ccccc34)ccc2O[C@@H]1CN(C)S(=O)(=O)c1cccs1 | inactive
34 | C[C@@H]1CN([C@H](C)CO)C(=O)c2cc(NS(=O)(=O)c3ccc(Cl)cc3)ccc2O[C@@H](C)CCCCO[C@@H]1CN(C)C(=O)Cc1ccccc1 | inactive
35 | C[C@@H]1CN([C@@H](C)CO)C(=O)c2cccc(NS(C)(=O)=O)c2O[C@@H]1CN(C)S(=O)(=O)c1cccs1 | inactive
36 | C[C@H]1CN([C@@H](C)CO)C(=O)c2cc(NC(=O)c3ccncc3)ccc2O[C@H]1CN(C)Cc1ccncc1 | inactive
37 | CC(=NNC(=O)c1nnn(-c2nonc2N)c1CN1CCC(C)CC1)c1cccc(Br)c1 | inactive
38 | C[C@@H]1CN([C@@H](C)CO)C(=O)c2cc(NC(=O)Nc3ccccc3)ccc2O[C@@H](C)CCCCO[C@H]1CN(C)S(=O)(=O)c1ccc(C(F)(F)F)cc1 | inactive
39 | C[C@@H]1CN([C@@H](C)CO)C(=O)c2cc(NC(=O)Cc3ccccc3)ccc2O[C@@H](C)CCCCO[C@@H]1CN(C)C(=O)c1ccccc1 | inactive
40 | O=C(CCC(=O)N1CCOCC1)Nc1c(F)c(F)nc(N2CCOCC2)c1F | inactive
41 | C[C@H](O)c1nc(=O)c2ccccc2[nH]1 | inactive
42 | Cc1noc(C)c1S(=O)(=O)N(C)C[C@@H]1Oc2ccc(NC(=O)Nc3ccccc3)cc2CC(=O)N([C@@H](C)CO)C[C@@H]1C | inactive
43 | CN(C)CC(=O)N1[C@@H]2Cn3c(cccc3=O)[C@H]1[C@@H](C(=O)NCc1ccccc1)[C@@H]2CO | inactive
44 | O=C1CN(S(=O)(=O)Cc2ccccc2)C[C@@H]2[C@H](c3ccc(C#Cc4ccc(F)cc4)cc3)[C@@H](CO)N12 | inactive
45 | Nc1ncnc2c1ncn2C1OC(COP(=O)(O)OP(=O)([O-])OP(=O)([O-])O)C(O)C1O.[Na+].[Na+] (stereo not drawn) | inactive
46 | C[C@H](CO)N1C[C@H](C)[C@@H](CN(C)C(=O)Nc2ccc(C(F)(F)F)cc2)Oc2ccc(NC(=O)Cc3cn(C)c4ccccc34)cc2C1=O | inactive

Row | SMILES | cytotoxicity call
47 | C[C@H]1CN([C@@H](C)CO)S(=O)(=O)c2ccc(C#Cc3cccc(F)c3)cc2O[C@@H]1CN(C)S(=O)(=O)c1cn(C)cn1 | inactive
48 | C[C@@H]1CN([C@@H](C)CO)C(=O)c2cc(NC(=O)Nc3ccc(F)cc3)ccc2O[C@@H]1CN(C)Cc1ccc(C(F)(F)F)cc1 | active
49 | C[C@@H]1CN([C@@H](C)CO)C(=O)c2cccc(NS(=O)(=O)c3ccc(Cl)cc3)c2O[C@H]1CN(C)C(=O)Nc1ccc(C(F)(F)F)cc1 | inactive
50 | C[C@H]1CCCCO[C@@H](CN(C)C(=O)Nc2ccc(F)cc2)[C@@H](C)CN([C@@H](C)CO)C(=O)c2cc(NS(=O)(=O)c3cccs3)ccc2O1 | inactive
51 | Cc1ccc(C(=O)N(CCCN)[C@@H](c2nc3cc(Cl)ccc3c(=O)n2Cc2ccccc2)C(C)C)cc1 | active
52 | COc1ccc(NC(=O)N(C)C[C@@H]2Oc3ccc(NS(=O)(=O)c4c(C)noc4C)cc3C(=O)N([C@@H](C)CO)C[C@@H]2C)cc1 | inactive
53 | C[C@H](CO)N1C[C@H](C)[C@@H](CN(C)Cc2ccc(C(=O)O)cc2)OCCCC[C@H](C)Oc2ccc(NC(=O)C3CCCCC3)cc2C1=O | inactive
54 | COc1cc(Nc2c(C#N)cnc3cc(OCCCN4CCN(C)CC4)c(OC)cc23)c(Cl)cc1Cl | inactive
55 | CC(C)(C)[S@@](=O)N1Cc2cc(C(=O)NCCc3ccncc3)nc(-c3cccc(-c4ccccc4)c3)c2[C@H]1CCO | active
56 | Cc1ccc(S(=O)(=O)Nc2ccc3c(c2)C(=O)N([C@@H](C)CO)C[C@H](C)[C@H](CN(C)Cc2ccc(Oc4ccccc4)cc2)O3)cc1 | inactive
57 | C[C@@H]1CCCCO[C@@H](CN(C)Cc2ccncc2)[C@H](C)CN([C@@H](C)CO)C(=O)c2cc(NS(C)(=O)=O)ccc2O1 | inactive
58 | CCCNc1nc(Nc2ccc(C#N)cc2)ncc1C#CCCCNC(=O)[C@H](C)N(C)C(=O)/C=C/CN(C)C | active
59 | O=C(C[C@@H]1C[C@H]2c3cc(NC(=O)Nc4ccccc4F)ccc3O[C@H]2[C@H](CO)O1)NCc1ccc(Oc2ccccc2)cc1 | inactive
60 | CC(C)NC(=O)N(C)C[C@H]1Oc2c(NS(=O)(=O)c3ccccc3)cccc2C(=O)N([C@@H](C)CO)C[C@@H]1C | inactive
61 | CO[C@H]1CN(C)C(=O)c2cc(NC(=O)Nc3ccccc3F)ccc2OC[C@H](C)N(Cc2ccccc2C(=O)O)C[C@H]1C | inactive
62 | C[C@@H]1CN([C@H](C)CO)C(=O)c2cc(NC(=O)CCC(F)(F)F)ccc2O[C@@H]1CN(C)C(=O)Nc1cccc2ccccc12 | inactive
63 | COc1ccc(S(=O)(=O)Nc2ccc3c(c2)C(=O)N([C@@H](C)CO)C[C@H](C)[C@@H](CN(C)Cc2ccc(Cl)c(Cl)c2)O3)cc1 | active
64 | C[C@@H]1CN([C@@H](C)CO)C(=O)c2cccc(NC(=O)c3ccncc3)c2O[C@@H]1CN(C)S(=O)(=O)c1cccs1 | inactive
65 | COc1ccc(CN(C)C[C@H]2OCCCC[C@@H](C)Oc3ccc(NC(=O)c4ccccc4)cc3C(=O)N([C@H](C)CO)C[C@H]2C)cc1 | inactive
66 | C[C@H](CO)N1C[C@H](C)[C@@H](CN(C)Cc2ccc(Cl)c(Cl)c2)Oc2ccc(NS(=O)(=O)c3ccc(F)cc3)cc2C1=O | inactive
67 | C[C@@H]1CN([C@@H](C)CO)C(=O)c2cccc(NC(=O)NC3CCCCC3)c2O[C@H]1CN(C)Cc1ccc(C(F)(F)F)cc1 | inactive
68 | O=C(O)C[C@@H]1CC[C@H]2[C@@H](COC[C@H](O)CN2S(=O)(=O)c2ccc(F)cc2)O1 | inactive
